HCMV inh: inhibitors of human cytomegalovirus | HFF cells, HCMV-luciferase reporter, 72 h; active compounds read low | activity change, negative = inhibition, % at 57.5 µM | 410,000 compounds, 4.5% hits | AID 1259415; in the data active = activity change below about -60%; inconclusive = no clear call, values can overlap the other calls; inactive = above about -39%
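Compounds were evaluated in HFFs infected with an HCMV luciferase reporter virus (MOI 1 PFU/cell). Luciferase in lysates collected 72 h post infection served as the replication measure.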
HCV inhibitor: blocks hepatitis C virus. Huh7.5.1 HCVcc-Cre infection, luciferase reporter, 44 h. Potency, µM (series often up to 41.8 µM), for the others: at the highest dose activity change, negative = inhibition, hits mostly inhibitors. 340,000 compounds, 3.4% hits; note: potency is the fitted concentration of half-maximal effect
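A cell-based infection assay in which seeded cells (1,000 per well) receive test compound after 4 h, are inoculated with HCVcc-Cre at approximately 0.5 moi, and are incubated 44 h before luminescence detection.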
Pf growth 48h: P. falciparum growth inhibition at 48 hours (one generation); P. falciparum luciferase growth in erythrocytes, 48 h; Potency, µM (top dose mostly 28.7 µM), without a hit: top-dose activity change, negative = inhibition, actives largely listed as inhibitors; 310,000 compounds, 5.9% hits; AID 504832; note: potency is the fitted concentration of half-maximal effect
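Firefly luciferase activity from engineered P. falciparum reports growth; inhibitors lower the luminescent signal. Cultures contained 2% hematocrit erythrocytes at 0.1% final parasitemia.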
Pf growth 96h: P. falciparum growth inhibition at 96 hours. P. falciparum luciferase reporter growth, 96 h. Potency, µM (series often up to 28.7 µM), for inactives: top-dose activity change, negative = inhibition, hits mostly inhibitors. 320,000 compounds, 6.9% hits; note: potency is the fitted concentration of half-maximal effect
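Infected RBCs, 2% Hct / 0.05% parasitemia final; luciferase-reporter P. falciparum; cpd 96 h, 37 C, 5% CO2; luciferase detection reagent; luminescence.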
Starred values were filed as active, the others as inactive; ? = inconclusive; / = not tested or not shown; [ ] = remark or other dose. This is a sample that favours compounds with a hit; in the whole collection about 13% have one here. Unless noted, calls come from the whole dose curve; as a rule, active = well fitted inhibition curve with a large enough effect; inconclusive = small, poorly fitted or top-dose-only effect, or another doubt; inactive = no such curve, though single readings can be large or run the other way. % is set by controls: 0 for no effect and ±100 for the full control effect.

SMILES	HCMV inh	HCV inhibitor	Pf growth 48h	Pf growth 96h
Cc1cccc(NC(=O)C(NS(=O)(=O)c2cccc3nsnc23)c2ccccc2)c1C (stereo unspecified)	-2	/	/	/
Cc1ccc(NC(=O)c2oc3ccc(S(=O)(=O)N4CCC5(CC4)OCCO5)cc3c2C)c(C)c1	-26	/	/	/
O=C(Nc1nnc(S(=O)(=O)N2CCCc3ccccc32)s1)c1ccccc1Br	-6	/	/	/
CCOc1c(Cl)cc(CNc2nnnn2C)cc1OC	-2	17%	5.9µM*	0%
CCOC(=O)Cc1cnc(NC(=O)CSc2nc(C)cc(C)n2)s1	1	-15%	1%	10µM*
Cc1cc(C)c2cc(C(c3nnnn3CC3CCCO3)N3CCN4CCCC4C3)c(=O)[nH]c2c1 (stereo unspecified)	18	3%	15µM*	-2%[5.75 µM]
O=C(CCCCCn1c(=O)c2sccc2n(Cc2ccc(Cl)cc2)c1=O)NCc1ccc2c(c1)OCO2	-19	/	/	/
CC(C)CN1C(=O)c2ccc(NC(=O)c3cccs3)cc2C1=O	-27	?	8.3µM*	/
COc1cccc(C2c3[nH]c4ccccc4c3CCN2Cc2cccn2-c2ncccn2)c1 (stereo unspecified)	36	-20%	?	5.2µM*
COc1cc(/C=C/C(=O)Nc2ccc(N3CCCCC3)c(S(=O)(=O)Nc3ccccc3Cl)c2)cc(OC)c1OC	?	12%	13µM*	4.1µM*
Nc1c(C(=O)Nc2ccccc2Cl)c2ccccn2c1C(=O)c1ccccc1	15	/	/	/
COCCNC(=O)c1ccc(-n2c(-c3ccccc3)cc3c2CCCCC3)cc1	-99*	/	/	/
CCC(C)(C)n1nnnc1CN1CCN(C(c2ccccc2)c2ccccc2)CC1	3	?	7.4µM*	82%
CCOc1ccc(CNC(=O)C2CCN(S(=O)(=O)c3cn(C)cn3)CC2)cc1	7	/	/	/
COc1cc(NC(=O)c2cccc(Cl)c2)c(OC)cc1NC(=O)CN1CCOCC1	-72*	?	?	/
CCOCc1c(C(=O)Nc2ccc3nc(N4CCOCC4)sc3c2)oc2ccccc12	44	?	15µM*	?
COc1ccc(N=C2S/C(=C\c3cc(C)n(C)c3C)C(=O)N2CC(C)C)cc1	31	10µM*	?	?
CCOC(=O)Cn1c(=O)oc2cc(S(=O)(=O)Nc3ccc(N(CC)CC)cc3C)ccc21	-77*	-7%	/	?
CCOC(=O)C1(CCOc2ccccc2)CCN(Cc2ccc(-n3cccn3)cc2)CC1	-61*	2.5µM*	15µM*	?
CCn1c(CN2CCCCC2)nc2cc(NC(=O)c3cccc([N+](=O)[O-])c3)ccc21	-29	/	/	/
COc1ccc2c(C)cc(SCn3nnc4ccccc4c3=O)nc2c1	-65*	-4%	24%	59%
COc1cccc(CN(C)C(=O)c2cc(-c3ccc(F)cc3)nc3ccccc23)c1	/	32µM*	?	13µM*
COc1ccc(N(C(=O)c2snc(C(N)=O)c2N)C(C(=O)NC2CCCC2)c2cccs2)c(OC)c1 (stereo unspecified)	-13	?	?	79%
Cc1ccc(O)c(-c2cc(C(=O)Nc3ccc(S(=O)(=O)Nc4nc(C)cc(C)n4)cc3)[nH]n2)c1	-5	3%	?	13µM*
Cc1ccccc1-n1c(SCc2ccc(Cl)cc2)nc2[nH]ncc2c1=O	-20	/	/	/
SMILES	HCMV inh	HCV inhibitor	Pf growth 48h	Pf growth 96h
Cc1cccc(N2CCN(C(=S)Nc3ccc4nc(N5CCN(C)CC5)cc(C)c4c3)CC2C)c1 (stereo unspecified)	?	?	?	9.3µM*
COc1ccccc1CNC(=O)c1ccc(C)c(-n2cnc3cccnc32)c1	0	/	/	/
CC(C)(C)C(=O)Nc1ccccc1C(=O)Nc1cccnc1	-9	-12%	9%	46%
COc1cccc(N2CC(NC(=O)c3cccs3)CC2=O)c1 (stereo unspecified)	25	/	/	/
CCCCN(CCCC)CC(O)COc1ccc(Br)cc1 (stereo unspecified)	-30	?	3.7µM*	3.3µM*
Cc1ccc(S(=O)(=O)c2nc(S(C)(=O)=O)sc2N2CCC(O)CC2)cc1	-20	3%	8%	9.3µM*
CCN(CC)CCNC(=O)/C(=C\c1cccn1C)NC(=O)c1cccs1	-13	-15%	9%	1.9µM*
CCn1cc([N+](=O)[O-])c(C(=O)N2N=C(c3cccc4ccccc34)CC2c2ccccc2O)n1 (stereo unspecified)	33	11µM*	9.3µM*	13µM*
Cc1cc(C)cc(NC(=O)C2CCCN(S(=O)(=O)c3cccc4nsnc34)C2)c1 (stereo unspecified)	6	/	/	/
Cc1sc(NC(=O)COc2cccc(-n3cnnn3)c2)c(C#N)c1C	-62*	-23%	5%	7%
O=C(Cn1c(=O)c2cccn2c2cccnc21)NCc1cccc(F)c1	-14	/	/	/
Cc1ccc2cc(CN(CCN3CCCC3)C(=O)Nc3ccccc3)c(=O)[nH]c2c1C	-5	-25%	10µM*	?
CCOC(=O)/C(C#N)=N/Nc1ccccc1C(=O)O	0	10%	?	10µM*
CCN(C(=O)CSc1nc2ccccc2n1CC(=O)Nc1ccc(F)cc1F)c1ccccc1	-8	/	/	/
Cc1ccc(C)c(OC(=O)CSc2nnc(-c3ccc4c(c3)OCO4)o2)c1	-1	/	/	/
CCS(=O)(=O)Nc1ccc(C2=NN(C(=O)c3ccco3)C(c3cccc(F)c3)C2)cc1 (stereo unspecified)	17	?	?	?
CC1CC(OC(=O)c2ccccc2)(c2ccccc2)C(C)CN1C (stereo unspecified)	-10	8%	6.6µM*	?
O=C(Nc1ccc(C(F)(F)F)cc1)N1CCC(N2CCCCC2)CC1	50	/	/	/
COc1ccc(Oc2nc3c(C)cccn3c(=O)c2/C=C(\C#N)c2nc3ccccc3[nH]2)cc1	15	/	/	/
CC(C)(C)OC(=O)N(CCc1ccccc1)Cc1ccccc1OCc1cccc(NC(=O)C2CCCC2)c1	-10	-29%	/	/
COC(=O)Nc1nc2ccc(C(=O)c3cccs3)cc2[nH]1	-75*	-8%	56%	26%
COCC#Cc1cnc2c(c1)C(=O)N([C@@H](C)CO)C[C@H](C)[C@H](CN(C)C(=O)c1ccc3c(c1)OCO3)O2	-17	/	/	/
Cc1ccc(-n2c(SCC(N)=O)nc3c(oc4ccccc43)c2=O)cc1C	13	/	/	/
Cc1ccc2[nH]c(=O)c3cc(C(=O)N(CCCOC(C)C)Cc4ccco4)sc3c2c1	?	?	/	5.9µM*
CC(C)(C)NC(=O)CSc1nc2ccc(NC(=O)CSc3nnc(N)s3)cc2s1	6	13µM*	-13%	?
COc1cccc(-c2cc(C(=O)NCCCN3CCOCC3)no2)c1	35	?	6%	95%
COCCCNC(=O)Cn1nc(N2CCN(c3ccccc3)CC2)ccc1=O	-13	/	/	/
Cc1ccc(NC(=O)/C(C#N)=C/c2cn(CC(=O)NCc3ccco3)c3ccccc23)cc1C	?	2%	30%	28%
N=c1n(CCO)c2ccccc2n1Cc1ccccc1F	-13	/	/	/
